About 8,800 targets were measured; listed, in parts, are those with a hit and a random draw of the rest. About 0.5% of all pairs of compound and target were hits. A number with no mark means an inactive call.

UniProt O95260, sequence (O95260 whole entry, looked up): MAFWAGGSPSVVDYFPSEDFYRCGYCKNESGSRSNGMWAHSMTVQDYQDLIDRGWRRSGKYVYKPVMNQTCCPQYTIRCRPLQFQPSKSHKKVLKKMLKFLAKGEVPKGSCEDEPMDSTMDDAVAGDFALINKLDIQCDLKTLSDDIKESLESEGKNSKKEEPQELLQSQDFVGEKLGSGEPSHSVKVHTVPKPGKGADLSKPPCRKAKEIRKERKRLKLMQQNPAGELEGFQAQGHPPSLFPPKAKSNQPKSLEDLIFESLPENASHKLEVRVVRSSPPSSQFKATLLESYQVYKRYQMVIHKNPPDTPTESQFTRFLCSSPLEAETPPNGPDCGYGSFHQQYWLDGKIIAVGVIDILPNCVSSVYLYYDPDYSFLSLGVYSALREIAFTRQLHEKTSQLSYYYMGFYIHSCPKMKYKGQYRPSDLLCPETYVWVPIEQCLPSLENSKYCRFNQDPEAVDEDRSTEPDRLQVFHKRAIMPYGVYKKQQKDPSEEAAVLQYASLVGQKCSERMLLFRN
UniProt Q99700, sequence (Q99700 whole entry, looked up): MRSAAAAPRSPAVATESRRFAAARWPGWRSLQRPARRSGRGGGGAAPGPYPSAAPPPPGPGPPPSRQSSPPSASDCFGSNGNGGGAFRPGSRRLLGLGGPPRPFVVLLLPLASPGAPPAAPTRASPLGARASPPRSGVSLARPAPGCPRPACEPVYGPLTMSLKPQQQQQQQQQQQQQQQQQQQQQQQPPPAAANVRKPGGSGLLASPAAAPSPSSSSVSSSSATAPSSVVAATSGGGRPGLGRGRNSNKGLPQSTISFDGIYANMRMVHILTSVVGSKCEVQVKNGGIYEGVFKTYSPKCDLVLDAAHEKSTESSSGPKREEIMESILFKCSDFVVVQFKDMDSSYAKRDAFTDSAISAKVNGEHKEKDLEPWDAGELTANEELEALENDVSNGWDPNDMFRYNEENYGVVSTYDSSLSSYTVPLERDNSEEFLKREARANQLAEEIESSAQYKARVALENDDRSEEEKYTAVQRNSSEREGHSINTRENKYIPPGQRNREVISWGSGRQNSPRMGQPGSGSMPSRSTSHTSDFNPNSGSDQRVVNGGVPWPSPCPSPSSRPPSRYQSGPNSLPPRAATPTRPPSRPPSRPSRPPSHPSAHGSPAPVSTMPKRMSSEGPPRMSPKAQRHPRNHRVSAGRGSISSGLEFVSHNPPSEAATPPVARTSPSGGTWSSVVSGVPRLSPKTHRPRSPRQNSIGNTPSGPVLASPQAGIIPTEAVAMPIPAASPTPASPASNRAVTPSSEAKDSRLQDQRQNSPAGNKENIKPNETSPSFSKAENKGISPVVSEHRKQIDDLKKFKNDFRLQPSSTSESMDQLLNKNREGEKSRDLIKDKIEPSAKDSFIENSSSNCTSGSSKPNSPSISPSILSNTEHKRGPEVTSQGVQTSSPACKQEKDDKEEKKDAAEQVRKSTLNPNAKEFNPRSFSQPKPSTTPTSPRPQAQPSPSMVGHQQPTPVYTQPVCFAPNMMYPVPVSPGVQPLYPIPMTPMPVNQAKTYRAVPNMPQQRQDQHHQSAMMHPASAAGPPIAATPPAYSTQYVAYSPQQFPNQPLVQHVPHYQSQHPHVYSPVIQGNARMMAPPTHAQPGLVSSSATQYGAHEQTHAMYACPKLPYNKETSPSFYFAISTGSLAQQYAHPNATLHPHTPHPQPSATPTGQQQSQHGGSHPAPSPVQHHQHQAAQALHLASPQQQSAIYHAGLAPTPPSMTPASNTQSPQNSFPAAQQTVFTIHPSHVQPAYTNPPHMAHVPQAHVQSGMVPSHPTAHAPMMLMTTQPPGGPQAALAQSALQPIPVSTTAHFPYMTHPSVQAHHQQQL
UniProt Q8N7R7, sequence (Q8N7R7 whole entry, looked up): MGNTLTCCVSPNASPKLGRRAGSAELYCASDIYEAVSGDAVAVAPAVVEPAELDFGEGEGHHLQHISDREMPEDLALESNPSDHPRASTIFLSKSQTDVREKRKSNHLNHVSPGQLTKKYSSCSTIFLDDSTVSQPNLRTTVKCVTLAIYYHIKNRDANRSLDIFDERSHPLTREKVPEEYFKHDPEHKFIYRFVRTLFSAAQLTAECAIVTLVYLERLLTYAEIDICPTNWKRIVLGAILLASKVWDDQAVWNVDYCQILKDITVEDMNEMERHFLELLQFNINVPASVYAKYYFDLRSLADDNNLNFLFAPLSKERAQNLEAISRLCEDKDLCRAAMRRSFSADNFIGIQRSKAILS
UniProt Q96RR4, sequence (Q96RR4 whole entry, looked up): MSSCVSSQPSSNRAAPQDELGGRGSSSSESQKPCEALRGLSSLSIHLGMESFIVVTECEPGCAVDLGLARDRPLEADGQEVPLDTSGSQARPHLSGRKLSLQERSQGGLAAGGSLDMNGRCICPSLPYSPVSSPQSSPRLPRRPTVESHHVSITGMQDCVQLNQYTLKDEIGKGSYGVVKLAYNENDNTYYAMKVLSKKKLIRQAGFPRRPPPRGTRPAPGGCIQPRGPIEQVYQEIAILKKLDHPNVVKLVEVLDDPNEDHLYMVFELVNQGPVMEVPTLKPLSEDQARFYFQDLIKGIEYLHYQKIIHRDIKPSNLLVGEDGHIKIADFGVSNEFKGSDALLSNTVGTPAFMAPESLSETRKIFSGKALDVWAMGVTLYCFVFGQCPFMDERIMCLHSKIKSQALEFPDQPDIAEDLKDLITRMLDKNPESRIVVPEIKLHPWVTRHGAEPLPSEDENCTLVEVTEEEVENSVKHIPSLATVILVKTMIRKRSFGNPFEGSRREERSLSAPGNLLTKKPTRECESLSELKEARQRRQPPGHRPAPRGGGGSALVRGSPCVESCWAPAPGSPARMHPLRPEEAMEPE
UniProt P42574, sequence (P42574 whole entry, looked up): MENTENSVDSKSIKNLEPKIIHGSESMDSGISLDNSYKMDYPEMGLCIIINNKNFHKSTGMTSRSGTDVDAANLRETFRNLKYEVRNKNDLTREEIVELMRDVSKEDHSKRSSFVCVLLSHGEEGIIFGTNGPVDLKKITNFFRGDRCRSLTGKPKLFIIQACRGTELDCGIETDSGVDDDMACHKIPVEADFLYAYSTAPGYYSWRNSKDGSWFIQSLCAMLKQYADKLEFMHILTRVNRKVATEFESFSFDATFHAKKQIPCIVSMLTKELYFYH
UniProt P20248, sequence (P20248 whole entry, looked up): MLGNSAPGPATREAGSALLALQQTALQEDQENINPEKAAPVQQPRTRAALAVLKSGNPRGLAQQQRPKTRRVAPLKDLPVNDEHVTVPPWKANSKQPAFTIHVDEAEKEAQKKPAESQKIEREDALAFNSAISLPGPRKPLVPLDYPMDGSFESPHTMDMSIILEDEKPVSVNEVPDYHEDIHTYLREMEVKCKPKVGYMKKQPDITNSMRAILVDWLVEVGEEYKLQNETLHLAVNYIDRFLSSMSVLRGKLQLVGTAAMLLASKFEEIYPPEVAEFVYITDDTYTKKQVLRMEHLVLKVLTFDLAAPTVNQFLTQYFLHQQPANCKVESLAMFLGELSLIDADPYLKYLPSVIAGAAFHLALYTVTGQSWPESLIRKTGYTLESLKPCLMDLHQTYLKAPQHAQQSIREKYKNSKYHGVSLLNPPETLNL
UniProt Q9Y2V0, sequence (Q9Y2V0 whole entry, looked up): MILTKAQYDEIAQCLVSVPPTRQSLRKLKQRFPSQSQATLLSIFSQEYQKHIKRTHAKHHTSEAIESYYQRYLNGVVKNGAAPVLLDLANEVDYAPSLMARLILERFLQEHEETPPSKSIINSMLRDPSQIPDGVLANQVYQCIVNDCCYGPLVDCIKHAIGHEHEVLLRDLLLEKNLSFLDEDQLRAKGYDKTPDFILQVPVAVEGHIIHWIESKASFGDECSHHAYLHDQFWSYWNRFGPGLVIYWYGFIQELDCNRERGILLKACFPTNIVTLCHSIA
UniProt O95352, sequence (O95352 whole entry, looked up): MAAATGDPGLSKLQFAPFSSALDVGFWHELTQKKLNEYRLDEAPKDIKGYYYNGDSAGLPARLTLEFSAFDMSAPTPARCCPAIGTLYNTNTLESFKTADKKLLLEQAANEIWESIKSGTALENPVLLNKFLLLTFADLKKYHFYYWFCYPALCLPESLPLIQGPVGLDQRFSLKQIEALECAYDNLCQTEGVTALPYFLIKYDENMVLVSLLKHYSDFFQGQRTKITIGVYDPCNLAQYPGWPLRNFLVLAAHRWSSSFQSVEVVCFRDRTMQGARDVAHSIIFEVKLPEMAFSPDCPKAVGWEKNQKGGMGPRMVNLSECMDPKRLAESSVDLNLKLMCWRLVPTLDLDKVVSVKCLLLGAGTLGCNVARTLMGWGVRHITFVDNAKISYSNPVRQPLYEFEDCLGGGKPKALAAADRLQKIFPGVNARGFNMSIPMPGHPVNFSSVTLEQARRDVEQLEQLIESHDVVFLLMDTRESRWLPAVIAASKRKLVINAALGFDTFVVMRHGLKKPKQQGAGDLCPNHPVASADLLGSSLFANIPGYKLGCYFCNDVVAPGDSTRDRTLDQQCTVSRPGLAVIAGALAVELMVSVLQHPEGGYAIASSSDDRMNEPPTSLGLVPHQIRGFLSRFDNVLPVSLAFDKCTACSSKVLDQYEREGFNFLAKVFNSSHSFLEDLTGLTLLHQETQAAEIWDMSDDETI
UniProt Q5BKX5, sequence (Q5BKX5 whole entry, looked up): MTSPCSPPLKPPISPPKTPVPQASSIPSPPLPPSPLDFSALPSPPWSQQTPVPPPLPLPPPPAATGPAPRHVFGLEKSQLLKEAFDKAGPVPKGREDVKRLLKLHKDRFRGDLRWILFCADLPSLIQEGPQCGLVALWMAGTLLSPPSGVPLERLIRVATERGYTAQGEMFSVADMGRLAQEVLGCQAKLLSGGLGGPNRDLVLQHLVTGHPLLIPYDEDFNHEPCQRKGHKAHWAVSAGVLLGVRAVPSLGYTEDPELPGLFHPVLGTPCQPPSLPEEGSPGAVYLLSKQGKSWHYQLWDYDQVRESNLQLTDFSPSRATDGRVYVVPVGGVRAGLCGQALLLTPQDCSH

Compound in one assay: CCN(CCCOc1ccc2c(Nc3cc(CC(=O)Nc4cccc(F)c4)[nH]n3)ncnc2c1)CCOP(=O)(O)O [barasertib]
Nature of the assay: log2 fold change, soluble protein after heating vs DMSO (PISA); higher = thermal stabilisation; K562 lysate, 10 uM; active = over 0.2 and 3.5 SD of the protein, either way, in both replicates (recomputed). In outline:
(§1)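 Log-two fold change in thermal stability relative to solvent controls is reported from duplicates. For each sample, crude K562 extract from dounce-homogenised pellets in PBS pH 7.4 with 1 mM MgCl2, at 1 mg/mL protein, was treated with 10 μM compound for 30 min. Aliquots heated for 3 min across 48°C-58°C were pooled, brought to 0.5% NP-40 at 4°C and cleared at 21,000xg for 90 min. The supernatant was quantified by TMTpro 16plex LC-MS/MS with channel sums equalised.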
In the case of C15orf41 (UniProt Q9Y2V0), the log2 fold change is 0.095.

Turning to CDC123 (UniProt O75794), the log2 fold change was 0.04.

In the case of BMS1 (UniProt Q14692), the log2 fold change is 0.127.

CCNA2 (UniProt P20248): the log2 fold change is -0.056.

Regarding ATE1 isoform 2 (UniProt O95260), the log2 fold change is 0.069.

BPHL (UniProt Q86WA6): the log2 fold change is 0.058.

Turning to ATR (UniProt Q13535), the log2 fold change was 0.

Take BORCS5 (UniProt Q969J3): the log2 fold change was 0.201 (active).

Turning to CCNYL1 (UniProt Q8N7R7), the log2 fold change is -0.046.

Regarding CBFA2T3 (UniProt O75081), the log2 fold change was -0.055.

Take ATG7 (UniProt O95352): the log2 fold change was -0.002.

As to CAMKK2 (UniProt Q96RR4), the log2 fold change is 0.003.

With C19orf54 (UniProt Q5BKX5), the log2 fold change is 0.002.

Turning to ATXN2 (UniProt Q99700), the log2 fold change is 0.012.

As to CASP3 (UniProt P42574), the log2 fold change was -0.024.

As for CAMKK1 isoform 2 (UniProt Q8N5S9), the log2 fold change is 0.11.

Compound in the next assay: CC[C@@H]1C(=O)N(C)c2cnc(Nc3ccc(C(=O)NC4CCN(C)CC4)cc3OC)nc2N1C1CCCC1
Described as above. In outline:
as §1
For CARD9 (UniProt Q9H257), the log2 fold change is 0.068.

With ATG13 isoform 2 (UniProt O75143), the log2 fold change was 0.036.

With CCDC25 (UniProt Q86WR0), the log2 fold change was 0.027.

On to CCPG1 isoform 5 (UniProt Q9ULG6), for which the log2 fold change was 0.066.

Turning to BRAF (UniProt P15056), the log2 fold change was -0.069.

Turning to CALB2 (UniProt P22676), the log2 fold change is -0.036.

As to CES2 isoform 4 (UniProt O00748), the log2 fold change is -0.012.

Regarding CCDC47 (UniProt Q96A33), the log2 fold change is 0.024.

As for CCNB2 (UniProt O95067), the log2 fold change is 0.037.

On to ATP2B4 (UniProt P23634), for which the log2 fold change was -0.027.

As to CDKN1C (UniProt P49918), the log2 fold change was 0.027.

As to ATAD3B (UniProt Q5T9A4), the log2 fold change is -0.004.

As to CEP76 (UniProt Q8TAP6), the log2 fold change is -0.093.

Take CDK13 (UniProt Q14004): the log2 fold change is 0.002.

As to C2CD5 isoform 3 (UniProt Q86YS7), the log2 fold change was 0.062.

For the target CDAN1 (UniProt Q8IWY9), the log2 fold change is -0.093.

Turning to ATRIP (UniProt Q8WXE1), the log2 fold change is -0.281 (active).

In the case of CAMK2G isoform 8 (UniProt Q13555), the log2 fold change is 0.102.

Consider CDC16 (UniProt Q13042), for which the log2 fold change was -0.074.

In the case of CDC7 (UniProt O00311), the log2 fold change is 0.039.

Consider BNIP1 (UniProt Q12981), for which the log2 fold change was -0.032.

For the target CAD (UniProt P27708), the log2 fold change is -0.037.

For the target CFDP1 (UniProt Q9UEE9), the log2 fold change was 0.025.

Regarding C15orf41 (UniProt Q9Y2V0), the log2 fold change was -0.089.

For the target CDC123 (UniProt O75794), the log2 fold change is -0.12.

For the target BMS1 (UniProt Q14692), the log2 fold change was -0.027.

Consider CCNA2 (UniProt P20248), for which the log2 fold change is 0.022.

Turning to ATE1 isoform 2 (UniProt O95260), the log2 fold change is 0.019.

BPHL (UniProt Q86WA6): the log2 fold change is 0.015.

Consider ATR (UniProt Q13535), for which the log2 fold change was 0.017.

For BORCS5 (UniProt Q969J3), the log2 fold change is 0.057.

In the case of CCNYL1 (UniProt Q8N7R7), the log2 fold change was 0.031.

Turning to CBFA2T3 (UniProt O75081), the log2 fold change was 0.003.

In the case of ATG7 (UniProt O95352), the log2 fold change is -0.032.

With CAMKK2 (UniProt Q96RR4), the log2 fold change is 0.176.

For C19orf54 (UniProt Q5BKX5), the log2 fold change is -0.043.

As to ATXN2 (UniProt Q99700), the log2 fold change was 0.057.

As for CASP3 (UniProt P42574), the log2 fold change is 0.034.

In the case of CAMKK1 isoform 2 (UniProt Q8N5S9), the log2 fold change is 0.103.

Compound in the next assay: CC[C@@H]1C(=O)N(C)c2cnc(Nc3ccc(C(=O)N[C@H]4CC[C@H](N5CCN(CC6CC6)CC5)CC4)cc3OC)nc2N1C(C)C [volasertib]
The assay is described as above. In outline:
as §1
CARD9 (UniProt Q9H257): the log2 fold change is -0.001.

Regarding ATG13 isoform 2 (UniProt O75143), the log2 fold change is 0.007.

On to CCDC25 (UniProt Q86WR0), for which the log2 fold change was 0.005.

Regarding CCPG1 isoform 5 (UniProt Q9ULG6), the log2 fold change was 0.

As for BRAF (UniProt P15056), the log2 fold change is -0.044.

Take CALB2 (UniProt P22676): the log2 fold change was 0.017.

Consider CES2 isoform 4 (UniProt O00748), for which the log2 fold change is 0.004.

Turning to CCDC47 (UniProt Q96A33), the log2 fold change was 0.014.

As to CCNB2 (UniProt O95067), the log2 fold change is -0.072.

Turning to ATP2B4 (UniProt P23634), the log2 fold change is -0.004.

Consider CDKN1C (UniProt P49918), for which the log2 fold change was -0.066.

Take ATAD3B (UniProt Q5T9A4): the log2 fold change was -0.019.

For CEP76 (UniProt Q8TAP6), the log2 fold change is 0.

As for CDK13 (UniProt Q14004), the log2 fold change was -0.123.

In the case of C2CD5 isoform 3 (UniProt Q86YS7), the log2 fold change is -0.025.

Take CDAN1 (UniProt Q8IWY9): the log2 fold change is -0.034.

For the target ATRIP (UniProt Q8WXE1), the log2 fold change was -0.06.

Regarding CAMK2G isoform 8 (UniProt Q13555), the log2 fold change is -0.033.

For the target CDC16 (UniProt Q13042), the log2 fold change is -0.063.

In the case of CDC7 (UniProt O00311), the log2 fold change was -0.097.

On to BNIP1 (UniProt Q12981), for which the log2 fold change is -0.054.

Take CAD (UniProt P27708): the log2 fold change is -0.069.

As for CFDP1 (UniProt Q9UEE9), the log2 fold change was 0.039.

On to C15orf41 (UniProt Q9Y2V0), for which the log2 fold change is 0.041.

CDC123 (UniProt O75794): the log2 fold change was -0.05.

On to BMS1 (UniProt Q14692), for which the log2 fold change was -0.018.

As to CCNA2 (UniProt P20248), the log2 fold change was -0.018.

In the case of ATE1 isoform 2 (UniProt O95260), the log2 fold change was -0.013.

Regarding BPHL (UniProt Q86WA6), the log2 fold change was 0.

As for ATR (UniProt Q13535), the log2 fold change was -0.13.

On to BORCS5 (UniProt Q969J3), for which the log2 fold change was 0.027.

Turning to CCNYL1 (UniProt Q8N7R7), the log2 fold change is -0.046.

Consider CBFA2T3 (UniProt O75081), for which the log2 fold change was -0.02.

ATG7 (UniProt O95352): the log2 fold change was -0.052.

CAMKK2 (UniProt Q96RR4): the log2 fold change was 0.075.

Take C19orf54 (UniProt Q5BKX5): the log2 fold change was -0.058.

ATXN2 (UniProt Q99700): the log2 fold change was 0.001.

CASP3 (UniProt P42574): the log2 fold change is 0.013.

Turning to CAMKK1 isoform 2 (UniProt Q8N5S9), the log2 fold change was 0.136.

The values are drawn from the supplement of paper PMC10849652.
